From PubChem BioAssay
SMARCA2 activ = increases SMARCA2 function in MMTV reporter cells; MG213 cells, MMTV-luciferase reporter, dexamethasone, overnight; activation, % at 9.1 µM; 370,000 tested, 1% active; AID 652017; in the data active = activation above about 7.8%
proKLK7 act = activates the human kallikrein-7 zymogen | P49862 | purified proKLK7, EDANS-DABCYL substrate fluorescence; 100% is mature enzyme control, 0% vehicle | activation, % at 7 µM | 370,000 tested, 0.9% active | AID 652039;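 active = activation above the mean of all tested compounds plus 3 SD, computed per campaign excluding outliers beyond control limits, cut at about 13% in these data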
Target sequence (P49862 whole entry, looked up): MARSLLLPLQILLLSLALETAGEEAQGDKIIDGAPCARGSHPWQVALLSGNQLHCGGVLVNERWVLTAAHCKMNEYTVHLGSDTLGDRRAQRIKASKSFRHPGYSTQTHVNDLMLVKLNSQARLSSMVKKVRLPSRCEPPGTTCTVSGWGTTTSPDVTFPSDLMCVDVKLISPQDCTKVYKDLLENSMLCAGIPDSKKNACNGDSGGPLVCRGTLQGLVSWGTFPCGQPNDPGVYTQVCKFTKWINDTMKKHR
FAS TE block = FAS thioesterase (human) inhibition. P49327. 360,000 tested, 0.67% active. inhibition, % at 15 µM. recombinant FAS-TE, OMFH fluorogenic substrate, fluorescence endpoint;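 active = compounds whose normalised, plate-corrected inhibition of enzyme fluorescence in the single-dose primary screen is 50% or more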
GAA850 FXN act = activators of GAA850 frataxin (FXN) promoter; AID 540364; HEK293 lucGAA850 FXN promoter luciferase reporter, 24 h; percent of 10 µM SAHA response; 360,000 tested, 0.56% active; activation, % at 6 µM;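 active = activation above the average of all compounds screened plus 3 SD, cutoff fixed separately per campaign, cut at about 7.5% in these data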
proKLK7 act conf = proKLK7 activation, confirmation | AID 686949 | purified proKLK7, EDANS-DABCYL substrate fluorescence; scaled: vehicle 0, mature enzyme 100 | shares compounds with proKLK7 act | activation, % at 7 µM | 3,200 tested, 68% active;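 active = activation, as change over the incubation, above the mean of all tested compounds plus 3 SD, cut at about 13% in these data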
EDANS-DABCYL int = optically interferes with EDANS-DABCYL signal, flagging KLK7 hits; shares compounds with proKLK7 act; EDANS-DABCYL substrate fluorescence interference, no enzyme, 4 h; solvent 0%, active enzyme control 100%; activation, % at 7 µM; 3,200 tested, 80% active;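 active = activation above the all-compound mean plus 3 SD, ignoring values outside control-based bounds, cut at about 4.8% in these data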;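 also: value is the 4 h activation minus the activation read at time zero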
Each line names hits and unclear results; the compound was inactive in the other large screens (follow-up assays come after a bar, where shown). This is a sample that favours compounds with a hit; in the whole collection about 2.9% have one here.

N/C(=N\NC(=O)c1cccs1)c1cc2ccccc2oc1=O	none
CC1CCCCN1Cc1c(O)ccc2c(=O)c(-c3ccc(Cl)cc3)coc12 (centres undefined)	proKLK7 act 17 | proKLK7 act conf 27 | EDANS-DABCYL int 26
CCOc1ccccc1Oc1coc2cc(OC)ccc2c1=O	none
Nc1nc2ncccc2cc1C(=O)NC1CC1	proKLK7 act 25 (no result: FAS TE block, GAA850 FXN act) | proKLK7 act conf 28 | EDANS-DABCYL int 27
O=C(/C=C/c1ccc(F)cc1)Nc1ccc2[nH]c(=O)[nH]c2c1	proKLK7 act 35 | proKLK7 act conf 101 | EDANS-DABCYL int 93
C=CCNC(=O)c1cc2c(=O)n3ccccc3nc2s1	proKLK7 act 51.9 | proKLK7 act conf 58.7 | EDANS-DABCYL int 68.8
COc1ccc(CN(C(=O)c2oc3cc(C)c(C)cc3c2C)C2CCS(=O)(=O)C2)cc1OC (centres undefined)	none
CNC(=O)C(C)N1c2cccc3cccc(c23)S1(=O)=O (centres undefined)	proKLK7 act 15 | proKLK7 act conf inactive | EDANS-DABCYL int 13
OC(Cn1cncn1)c1ccc(Cl)cc1 (centres undefined)	none
Cc1c(N=Cc2c(O)n(C)c(=O)c3ccccc23)c(=O)n(-c2ccccc2)n1C	none (no result: SMARCA2 activ, proKLK7 act)
CC(=O)Oc1ccc2c(c1)C(=O)c1ccccc1CO2	none
CCN(CC)Cc1c(O)ccc2cc(-c3nc4ccccc4n3C)c(=O)oc12	proKLK7 act 52.2 | proKLK7 act conf 73.1 | EDANS-DABCYL int 75.6
CCN(C(=O)CSc1nnc(-c2ccco2)n1Cc1ccccc1)C1CCS(=O)(=O)C1 (centres undefined)	none
O=c1[nH]c2cc3c(cc2cc1CN(Cc1nnnn1C1CCCC1)C1CCCC1)OCCO3	proKLK7 act 29 | proKLK7 act conf inactive | EDANS-DABCYL int inactive
Cc1ccc(S(=O)(=O)NN2C(=O)c3ccccc3NC2C)cc1 (centres undefined)	proKLK7 act 39 | proKLK7 act conf inactive | EDANS-DABCYL int 11
COc1cc2cc(CN(Cc3nnnn3Cc3ccccc3)CC3CCCO3)c(=O)[nH]c2cc1OC (centres undefined)	proKLK7 act 41 | proKLK7 act conf inactive | EDANS-DABCYL int inactive
CCC1NC(C(=O)O)Cc2c1[nH]c1ccccc21 (centres undefined)	proKLK7 act 36 | proKLK7 act conf inactive | EDANS-DABCYL int 9.8
O=C(O)CN1C(=O)/C(=C\c2cn(-c3ccccc3)nc2-c2ccccc2)SC1=S	none (no result: SMARCA2 activ, proKLK7 act)
CCC(C)(C)n1nnnc1CN(Cc1cc2cc(OC)c(OC)cc2[nH]c1=O)C1CCCC1	proKLK7 act 16 | proKLK7 act conf inactive | EDANS-DABCYL int inactive
CCOC(=O)Cn1c(C(F)(F)F)nc2nc(Cl)c(Cl)nc21	proKLK7 act 34 | proKLK7 act conf inactive | EDANS-DABCYL int 7.1
Cc1c(N2C(=O)/C(=C\c3ccccc3O)SC2=S)c(=O)n(-c2ccccc2)n1C	none
O=C1CC(C(=O)Nc2ccc(Cl)c(Cl)c2)S/C(=N\N=C\c2ccco2)N1 (centres undefined)	none
Cc1cc(C)c(C#N)c(SCC(O)CS(=O)(=O)Cc2ccccc2)n1 (centres undefined)	none
CC(=O)OCC(=O)c1ccc2ccn(C(C)=O)c2c1	proKLK7 act 17.7 | proKLK7 act conf 32.4 | EDANS-DABCYL int 32.1
O=C(NCCCN1CCOCC1)c1cc(-c2ccc(F)cc2)nc2ccccc12	none
COc1cc(CNC(=O)c2cnc(C)cn2)cc(OC)c1	none
O=C(NCc1ccccc1C(F)(F)F)C1CCC(=O)N(C2CCCCCC2)C1 (centres undefined)	none
O=C(O)c1ccc(/C=C2\CCCc3c2nc2ccccc2c3C(=O)O)cc1	none
COc1ccc(C2C3=C(CCCC3=O)N(CC(=O)O)C3=C2C(=O)CCC3)cc1Br	proKLK7 act 30 | proKLK7 act conf 28 | EDANS-DABCYL int 43
CCn1c(=O)c2cc(C(=O)NC(C)C)sc2c2ccccc21	none
CCOCCCNC(=O)c1cc(-c2ccc(Br)s2)nc2ccccc12	none
CC(=O)OCCNc1cc(SCc2ccco2)c2nonc2c1[N+](=O)[O-]	none (no result: SMARCA2 activ, proKLK7 act)
CC(C)n1cc(NC(=O)c2cc(-c3ccccc3)on2)cn1	none
CCc1cc2c(COC(=O)c3cccc(NS(C)(=O)=O)c3)cc(=O)oc2cc1O	proKLK7 act 54 | proKLK7 act conf 62 | EDANS-DABCYL int 55
CC(C)c1nnc(NC(=O)C2CCN(C(=O)c3ccco3)CC2)s1	none
COc1ccccc1CNC(=O)CN1C(=O)NC(C)(c2ccc(C)cc2)C1=O (centres undefined)	none
CCOC(=O)C(C)Oc1cc(Cl)c(C=O)cc1OC (centres undefined)	none
CCN(CC)Cc1c(O)ccc2c(=O)c(-c3ccccc3)coc12	proKLK7 act 26 | proKLK7 act conf 23 | EDANS-DABCYL int 31
Nc1cc2sc(-c3ccc(C(=O)O)cc3)nc2cc1Cl	proKLK7 act 50.9 | proKLK7 act conf 68.0 | EDANS-DABCYL int 74.8
CCOc1ccc(-c2cnc3cccnn23)cc1	none
O=C(COC(=O)C1CCCC1)Nc1cccc(Cl)c1Cl	none
Cc1ccc(OC(=O)Cn2c(C(F)(F)F)nc3ccccc32)cc1	none
Cc1cc([N+](=O)[O-])nn1CCCC(=O)Nc1cc(Oc2ccccc2)cc([N+](=O)[O-])c1	none
COc1ccc(C2=Nc3ccccc3C2(O)CCN2C(=O)c3ccccc3C2=O)cc1 (centres undefined)	proKLK7 act 16.1 | proKLK7 act conf 22.0 | EDANS-DABCYL int 22.4
CCn1nc2cc(C(=O)NCC34CC5CC(CC(C5)C3)C4)ccc2c1OC	none
CCOc1ccc(-c2cc(C(=O)NCCCN3CCOCC3)c3ccccc3n2)cc1	proKLK7 act 18.4 | proKLK7 act conf inactive | EDANS-DABCYL int 9.6
O=c1cc(CN2CCc3ccccc3C2)nc2sccn12	none
CC(NC(=O)c1cc2c(=O)n3ccccc3nc2n(CC2CCCO2)c1=N)c1ccccc1 (centres undefined)	none
O=C(NN1CCOCC1)c1cc(-c2cccs2)nc2ccccc12	proKLK7 act 37 | proKLK7 act conf 33 | EDANS-DABCYL int 36
